Laboratory results: PubChem BioAssay AID1347416 (National Center for Advancing Translational Sciences (NCATS), 2020)
In all, about 4,100 compounds went through this assay and about 1,600 (39%) were called active. Another 25% or so got no clear call; they are omitted. Calls come from the whole dose curve; as a rule, active = well fitted inhibition curve with a large enough effect; inconclusive = small, poorly fitted or top-dose-only effect; inactive = no such curve, though single readings can be large or run the other way. The list shows a part of the results.

Experiment: qHTS Validation assay for Inhibitors of Plasmodium falciparum Dd2 growth in vitro; note: nearly all actives have a fitted effect of over 70% in size
Conditions: P. falciparum Dd2 in RBCs, SYBR Green growth, 72 h; series mostly up to 28.7 µM
How it was run: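 P. falciparum Dd2-infected red blood cells (2.5% hematocrit, 0.3% parasitemia) grown 72 h at 37 °C under 5% O2 with compounds in a titration, 29 uM to 0.5 nM final. Growth read as SYBR Green-1 fluorescence after ~16 h lysis; artesunate 300 nM as positive control.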
Potency is the fitted concentration of half-maximal effect.

Compound | Potency
COc1cc2c(cc1CNc1ncncn1)CCC2 | inactive
COc1cnc(-c2ccccn2)nc1Sc1c(Cl)cccc1Cl | 2.99 µM (active)
CC(=O)N1CCC([C@@H]2CN(C3CCN(CC(C)C)CC3)C[C@H]2CO)CC1 | inactive
CCCNC(=O)N1CC[C@@H]2[C@H]1C(=O)N(c1cccc(F)c1)C(=O)N2Cc1cccs1 | inactive
CCN(CCCNC(=O)c1nn(-c2ccc(OC)c(Cl)c2)c(=O)c2c1c1ccccc1n2C)c1cccc(C)c1 | 15 µM (active)
Fc1ccc(CN2CC[C@H](c3nc4ccc(C(F)(F)F)cc4[nH]3)C2)cc1F | inactive
COc1ccc(C2=CC(c3ccc(F)cc3)n3ncc(C(=O)Nc4ccc(C)cc4)c3N2)cc1 (stereo not drawn) | 2.37 µM (active)
COc1ccccc1CN1CCC(CNC(=O)c2cnn(-c3cccc(Cl)c3)c2C2CCN(C(=O)OC(C)(C)C)CC2)CC1 | 7.5 µM (active)
COc1ccc(-c2cc(=O)oc3c4c(ccc23)OCN(Cc2ccccc2)C4)cc1 | 2.99 µM (active)
O=C(NCc1ccccc1)c1ccccc1OC1CN(Cc2ccc(O)c(F)c2)C1 | 15 µM (active)
COc1cc(Cl)ccc1C(=O)N1CC[C@@](C)(O)[C@@H](O)C1 | inactive
CCN(CC)S(=O)(=O)c1ccc(N2CCCCC2)c(NC(=O)C2=COCCO2)c1 | 6.68 µM (active)
Cc1nn2c(c1-c1ccccc1-c1ccccc1)N(Cc1ccc(O)cc1)CCC2 | 0.485 µM (active)
Cc1cc(Nc2cccc(F)c2)nc(NCc2ccccc2)n1 | 8.41 µM (active)
COc1cc(C(=O)NC2CCN(c3cc(-c4ccccc4)[nH]n3)CC2)cc(OC)c1OC | 5.96 µM (active)
Cc1ccc(C)c(NC(=O)CN(C)C(=O)c2ccc(-c3ccc(Cl)cc3)o2)c1 | 4.73 µM (active)
Cc1nc(C)c(C(=O)N2CC(Oc3ccc(-c4noc(-c5ccccc5)n4)cc3)C2)s1 | inactive
O=C(c1cc(C(F)(F)F)[nH]n1)N1CC[C@@H](c2ccc(F)cc2)[C@H](O)C1 | inactive
CC(=O)N1c2c(cc(Br)cc2S(=O)(=O)N2CCN(c3cc(C)ccc3C)CC2)CC1C (stereo not drawn) | 11.9 µM (active)
CC(C)(C)c1ccc(C(=O)N2CCCC(c3nc4c(nnn4Cc4cccc(F)c4)c(=O)[nH]3)C2)cc1 (stereo not drawn) | 16.8 µM (active)

Compound | Potency
COc1cncc(Nc2ncc(-c3c(C)noc3C)c3c2OCC3)c1 | inactive
CN(C)c1ccnc(Nc2ccc(O)cc2)c1C#N | inactive
CCOc1nc(N=C(N)N)nc2c(C)cccc12 | 10.6 µM (active)
CC(=O)c1c(N2CCN(C)CC2)[nH]c(-c2ccccc2)nc1=S | 5.96 µM (active)
CC(=O)NC1CC(c2cc(NCCCOC3CCN(C)CC3)ncn2)C1 (stereo not drawn) | inactive
Cc1ccc(-c2nnc3ccc(-c4ccoc4)nn23)nc1 | inactive
COCCc1noc([C@@H]2CN(Cc3ccc(C)o3)C[C@H]2CO)n1 | inactive
Cc1ccc2c(CC(=O)Nc3ccccc3C(F)(F)F)coc2c1C | inactive
CCN1CCN(Cc2ccc(NC(=O)c3cc(NC(=O)c4cc(-c5ccc(OC)cc5)n[nH]4)cc(OC)c3)cc2C(F)(F)F)CC1 | 0.168 µM (active)
CCc1nc2c(c(-c3ccc(O)cc3)n1)CCN(Cc1ccc(OC)cc1)CC2 | 6.68 µM (active)
CC(C)CNC(=O)CN1CN(c2ccccc2)C2(CCN(C(=O)NC3CCCCC3)CC2)C1=O | 15 µM (active)
Cc1cccc(C)c1-n1ncc(C(=O)NCCCN2CCC(C)CC2)c1C1CCN(C(=O)OC(C)(C)C)CC1 | 15 µM (active)
CCn1c2c(c(=N)c3ccccc31)CCC2 | 6.68 µM (active)
CCOC(=O)C1=C(c2ccccc2)N=c2s/c(=C\c3cc(OC)c(OC)c(OC)c3)c(=O)n2C1c1cccs1 (stereo not drawn) | 5.96 µM (active)
O=C(Nc1ccc(-c2nnc3n2CCCC3)cc1)c1ccccc1F | inactive
CC1C(=O)C(C)C(c2cc(Cl)ccc2O)NC1c1cc(Cl)ccc1O (stereo not drawn) | 6.68 µM (active)
CC(C)(Oc1nn(Cc2cccc(Cl)c2)c2ccccc12)C(=O)NCCN1CCOCC1 | 5.31 µM (active)
O=C(Nc1nc2c(F)cccc2s1)c1ccc(S(=O)(=O)N2CCCc3ccccc32)cc1 | inactive
CC(=O)N(C)C1CCCc2ccccc21 (stereo not drawn) | inactive
Cc1ccc(NC(=O)c2c(NC(=O)c3ccco3)sc3c2CCC(C(C)(C)C)C3)c(C)c1 (stereo not drawn) | inactive

Compound | Potency
Cc1ccc(S(=O)(=O)N2CCN(C(=S)NCc3ccc4c(c3)OCO4)CC2)cc1 | 2.37 µM (active)
COc1ccc(Cl)cc1NC(=O)c1cc(C)nc2c1c(C)nn2-c1ccccc1 | inactive
CCn1cc(CN2CCCC(COc3ccccc3C(=O)N3CCCC3)C2)c2ccccc21 (stereo not drawn) | 8.41 µM (active)
COc1cc(OC)c(NC(=O)n2ncc3cc(Cl)ccc32)cc1Cl | inactive
O=C(c1ccc(-c2ncc3cnc(-c4ccccc4)cn23)cc1)N1CCc2cccnc21 | 17.2 µM (active)
COc1cccc(-c2c(C#N)c(N)nc3c2c(C)nn3-c2ccccc2)c1O | 1.5 µM (active)
COc1ccc(-c2nc(Cn3c(SCc4ccccc4F)nc4ccncc43)c(C)o2)cc1OC | 8.41 µM (active)
Fc1ccc(N2CCN(Cc3cccn3-c3nnc(N4CCN(C5CCCCC5)CC4)s3)CC2)cc1 | 11.9 µM (active)
Cc1cc(Nc2ccc(C(C)C)cc2)n2ncnc2n1 | 4.22 µM (active)
CCOC(=O)c1noc2nc(C)n(CC(=O)NC(C)CC)c(=O)c12 (stereo not drawn) | inactive
CC1CC(C)CN(C(=O)CNC(=O)c2sc3ccccc3c2Cl)C1 (stereo not drawn) | inactive
CCN(C(=O)Cn1nc2c3cc(F)ccc3n(Cc3cccc(C)c3)cc-2c1=O)c1cccc(C)c1 | inactive
CCCCOCc1cc(CN2CCN(c3cccc(Cl)c3)CC2)c(O)c2ncccc12 | 6.68 µM (active)
CCC1=C(C(=O)OC)C(c2cccc(F)c2)N2C(CC(=O)NCCc3cccs3)=CSC2=N1 (stereo not drawn) | 9.44 µM (active)
COc1ccc(N2C(N)=NC(N)=NC2(C)C)cc1 | inactive
CC(C)CCN1CCC2(CC1)CC(=O)N(c1ccccc1)c1ccccc1O2 | inactive
CCN(CC)c1ccc(NC(=O)COc2ccccc2C#N)cc1S(=O)(=O)Nc1ccccc1OC | 7.5 µM (active)
Cc1ccc(-c2cc(C(F)F)n3ncc(C(=O)N4CCCCC4c4cccnc4)c3n2)cc1 (stereo not drawn) | 2.37 µM (active)
